{"source": "the supplement of paper PMC8728848", "binders": {"B1": {"name": "CVN (Nostoc ellipsosporum), P81180 (protein)", "chain": "LGKFSQTCYNSAIQGSVLTSTCERTNGGYNTSSIDLNSVIENVDGSLKWQPSNFIETCRNTQLAGSSELAAECKTRAQQFVSTKINLDDHIANIDGTLKYE"}}, "experiment_in_all_cases": "glycan array binding signal (z-score within array); higher = stronger binding", "conditions_in_all_cases": "glycan notation: IUPAC condensed, linker removed", "key": {"[1]": {"target": "Fuc(a1-2)[Gal(a1-3)]Gal(b1-4)GlcNAc(b1-2)Man(a1-3)[Fuc(a1-2)[Gal(a1-3)]Gal(b1-4)GlcNAc(b1-2)Man(a1-6)]Man(b1-4)GlcNAc(b1-4)GlcNAc", "summary_of_the_method": "(§1)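 Arrays were curated from the Consortium for Functional Glycomics database, 3228 in total, and kept only where the protein sequence was available. Binding is expressed as a within-array Z-score. This score was averaged across arrays of the same protein sequence at different concentrations or buffers and across linkers, and negative values can be read as non-binding.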"}, "[2]": {"target": "Fuc(a1-2)[Gal(a1-3)]Gal(b1-4)[Fuc(a1-3)]Glc", "summary_of_the_method": "as §1"}, "[3]": {"target": "Fuc(a1-2)[GalNAc(a1-3)]Gal(b1-4)[Fuc(a1-3)]GlcNAc(b1-3)GalNAc", "summary_of_the_method": "as §1"}, "Fuc(a1-3)GlcNAc": {"target": "Fuc(a1-3)GlcNAc", "summary_of_the_method": "as §1"}, "[4]": {"target": "Gal(b1-3)GlcNAc(b1-3)Gal(b1-4)GlcNAc(b1-6)[Gal(b1-3)GlcNAc(b1-3)]Gal(b1-4)Glc", "summary_of_the_method": "as §1"}, "[5]": {"target": "Gal(b1-4)GlcNAc(b1-2)[Gal(b1-4)GlcNAc(b1-4)]Man(a1-3)[Gal(b1-4)GlcNAc(b1-2)[Gal(b1-4)GlcNAc(b1-6)]Man(a1-6)]Man(b1-4)GlcNAc(b1-4)GlcNAc", "summary_of_the_method": "as §1"}, "[6]": {"target": "Gal(b1-4)GlcNAc(b1-3)[Gal(b1-4)GlcNAc(b1-6)]GalNAc", "summary_of_the_method": "as §1"}, "[7]": {"target": "Gal(b1-4)GlcNAc(b1-3)[GlcNAc(b1-6)]Gal(b1-4)GlcNAc", "summary_of_the_method": "as §1"}, "GalNAc(b1-3)GalNAc": {"target": "GalNAc(b1-3)GalNAc", "summary_of_the_method": "as §1"}, "[8]": {"target": "GlcNAc(a1-4)Gal(b1-4)GlcNAc(b1-3)Gal(b1-4)GlcNAc", "summary_of_the_method": "as §1"}, "[9]": {"target": "GlcNAc(b1-2)[GlcNAc(b1-4)]Man(a1-3)[GlcNAc(b1-2)Man(a1-6)]Man(b1-4)GlcNAc(b1-4)GlcNAc", "summary_of_the_method": "as §1"}, "[10]": {"target": "GlcNAc(b1-2)[GlcNAc(b1-6)]Man(a1-6)[GlcNAc(b1-2)Man(a1-3)]Man(b1-4)GlcNAc(b1-4)GlcNAc", "summary_of_the_method": "as §1"}, "GlcNAc(b1-4)GlcNAc": {"target": "GlcNAc(b1-4)GlcNAc", "summary_of_the_method": "as §1"}, "[11]": {"target": "GlcNAc(b1-4)GlcNAc(b1-4)GlcNAc(b1-4)GlcNAc(b1-4)GlcNAc(b1-4)GlcNAc", "summary_of_the_method": "as §1"}, "[12]": {"target": "GlcNAc(b1-6)Gal(b1-4)GlcNAc", "summary_of_the_method": "as §1"}, "[13]": {"target": "GlcNAc6S(b1-3)Gal(b1-4)GlcNAc", "summary_of_the_method": "as §1"}, "Kdn(a2-3)Gal(b1-4)Glc": {"target": "Kdn(a2-3)Gal(b1-4)Glc", "summary_of_the_method": "as §1"}, "[14]": {"target": "Man(a1-2)Man(a1-2)Man(a1-3)Man", "summary_of_the_method": "as §1"}, "[15]": {"target": "Man(a1-2)Man(a1-2)Man(a1-6)[Man(a1-3)]Man", "summary_of_the_method": "as §1"}, "[16]": {"target": "Man(a1-2)Man(a1-3)[Man(a1-2)Man(a1-6)]Man(a1-6)[Man(a1-2)Man(a1-2)Man(a1-3)]Man", "summary_of_the_method": "as §1"}, "[17]": {"target": "Man(a1-2)Man(a1-3)[Man(a1-2)Man(a1-6)]Man(a1-6)[Man(a1-2)Man(a1-2)Man(a1-3)]Man(b1-4)GlcNAc(b1-4)GlcNAc", "summary_of_the_method": "as §1"}, "[18]": {"target": "Man(a1-2)Man(a1-3)[Man(a1-6)]Man(a1-6)[Man(a1-2)Man(a1-3)]Man(b1-4)GlcNAc(b1-4)GlcNAc", "summary_of_the_method": "as §1"}, "[19]": {"target": "Man(a1-2)Man(a1-6)[Man(a1-3)]Man(a1-6)[Man(a1-2)Man(a1-2)Man(a1-3)]Man", "summary_of_the_method": "as §1"}, "[20]": {"target": "Man(a1-2)Man(a1-6)[Man(a1-3)]Man(a1-6)[Man(a1-2)Man(a1-2)Man(a1-3)]Man(b1-4)GlcNAc(b1-4)GlcNAc", "summary_of_the_method": "as §1"}, "Man(a1-3)[Man(a1-6)]Man": {"target": "Man(a1-3)[Man(a1-6)]Man", "summary_of_the_method": "as §1"}, "[21]": {"target": "Man(a1-3)[Man(a1-6)]Man(a1-6)[Man(a1-2)Man(a1-3)]Man(b1-4)GlcNAc(b1-4)GlcNAc", "summary_of_the_method": "as §1"}, "[22]": {"target": "Neu5Ac(a2-3)Gal(b1-3)GlcNAc6S", "summary_of_the_method": "as §1"}, "[23]": {"target": "Neu5Ac(a2-3)Gal(b1-4)GlcNAc(b1-3)Gal(b1-4)GlcNAc", "summary_of_the_method": "as §1"}, "[24]": {"target": "Neu5Ac(a2-3)Gal(b1-4)[Fuc(a1-3)]GlcNAc", "summary_of_the_method": "as §1"}, "Neu5Ac(a2-3)GalNAc": {"target": "Neu5Ac(a2-3)GalNAc", "summary_of_the_method": "as §1"}, "[25]": {"target": "Neu5Ac(a2-3)[GalNAc(b1-4)]Gal(b1-4)Glc", "summary_of_the_method": "as §1"}, "[26]": {"target": "Neu5Ac(a2-6)Gal(b1-4)GlcNAc(b1-3)Gal(b1-3)GlcNAc", "summary_of_the_method": "as §1"}, "[27]": {"target": "Neu5Ac(a2-6)Gal(b1-4)GlcNAc(b1-3)Gal(b1-4)GlcNAc", "summary_of_the_method": "as §1"}, "[28]": {"target": "Neu5Ac(a2-6)Gal(b1-4)GlcNAc(b1-3)Gal(b1-4)[Fuc(a1-3)]GlcNAc(b1-3)Gal(b1-4)[Fuc(a1-3)]GlcNAc", "summary_of_the_method": "as §1"}, "[29]": {"target": "Neu5Ac(a2-8)Neu5Ac(a2-3)[Gal(b1-3)GalNAc(b1-4)]Gal(b1-4)Glc", "summary_of_the_method": "as §1"}, "[30]": {"target": "Neu5Ac(a2-8)Neu5Ac(a2-8)Neu5Ac(a2-3)[GalNAc(b1-4)]Gal(b1-4)Glc", "summary_of_the_method": "as §1"}, "Neu5Gc(a2-6)GalNAc": {"target": "Neu5Gc(a2-6)GalNAc", "summary_of_the_method": "as §1"}, "[31]": {"target": "Neu5Gc(b2-6)Gal(b1-4)GlcNAc", "summary_of_the_method": "as §1"}}, "note": "Many of the other results were omitted from the sample, so the strongest signals are more common in it than they were.", "data": [{"binder": "B1", "values": [{"measurement": "glycan array binding signal (z-score)", "setting": "[1]", "result": 0.048}, {"measurement": "glycan array binding signal (z-score)", "setting": "[2]", "result": -0.107}, {"measurement": "glycan array binding signal (z-score)", "setting": "[3]", "result": 0.522}, {"measurement": "glycan array binding signal (z-score)", "setting": "Fuc(a1-3)GlcNAc", "result": -0.306}, {"measurement": "glycan array binding signal (z-score)", "setting": "[4]", "result": -0.301}, {"measurement": "glycan array binding signal (z-score)", "setting": "[5]", "result": 5.21}, {"measurement": "glycan array binding signal (z-score)", "setting": "[6]", "result": -0.095}, {"measurement": "glycan array binding signal (z-score)", "setting": "[7]", "result": -0.306}, {"measurement": "glycan array binding signal (z-score)", "setting": "GalNAc(b1-3)GalNAc", "result": -0.306}, {"measurement": "glycan array binding signal (z-score)", "setting": "[8]", "result": -0.203}, {"measurement": "glycan array binding signal (z-score)", "setting": "[9]", "result": 0.024}, {"measurement": "glycan array binding signal (z-score)", "setting": "[10]", "result": -0.3}, {"measurement": "glycan array binding signal (z-score)", "setting": "GlcNAc(b1-4)GlcNAc", "result": -0.301}, {"measurement": "glycan array binding signal (z-score)", "setting": "[11]", "result": -0.306}, {"measurement": "glycan array binding signal (z-score)", "setting": "[12]", "result": -0.302}, {"measurement": "glycan array binding signal (z-score)", "setting": "[13]", "result": -0.222}, {"measurement": "glycan array binding signal (z-score)", "setting": "Kdn(a2-3)Gal(b1-4)Glc", "result": -0.296}, {"measurement": "glycan array binding signal (z-score)", "setting": "[14]", "result": 5.16}, {"measurement": "glycan array binding signal (z-score)", "setting": "[15]", "result": 5.83}, {"measurement": "glycan array binding signal (z-score)", "setting": "[16]", "result": 7.15}, {"measurement": "glycan array binding signal (z-score)", "setting": "[17]", "result": 5.21}, {"measurement": "glycan array binding signal (z-score)", "setting": "[18]", "result": 5.58}, {"measurement": "glycan array binding signal (z-score)", "setting": "[19]", "result": 7.23}, {"measurement": "glycan array binding signal (z-score)", "setting": "[20]", "result": 6.39}, {"measurement": "glycan array binding signal (z-score)", "setting": "Man(a1-3)[Man(a1-6)]Man", "result": -0.299}, {"measurement": "glycan array binding signal (z-score)", "setting": "[21]", "result": 4.22}, {"measurement": "glycan array binding signal (z-score)", "setting": "[22]", "result": -0.304}, {"measurement": "glycan array binding signal (z-score)", "setting": "[23]", "result": -0.3}, {"measurement": "glycan array binding signal (z-score)", "setting": "[24]", "result": -0.268}, {"measurement": "glycan array binding signal (z-score)", "setting": "Neu5Ac(a2-3)GalNAc", "result": -0.303}, {"measurement": "glycan array binding signal (z-score)", "setting": "[25]", "result": -0.305}, {"measurement": "glycan array binding signal (z-score)", "setting": "[26]", "result": -0.302}, {"measurement": "glycan array binding signal (z-score)", "setting": "[27]", "result": -0.284}, {"measurement": "glycan array binding signal (z-score)", "setting": "[28]", "result": 0.537}, {"measurement": "glycan array binding signal (z-score)", "setting": "[29]", "result": -0.246}, {"measurement": "glycan array binding signal (z-score)", "setting": "[30]", "result": -0.237}, {"measurement": "glycan array binding signal (z-score)", "setting": "Neu5Gc(a2-6)GalNAc", "result": -0.308}, {"measurement": "glycan array binding signal (z-score)", "setting": "[31]", "result": -0.306}]}]}
